# Inconclusive results are not listed. The source made the active and inactive calls. The call rests on the fitted dose curve; in most records, active means well fitted cell-killing curve with a large enough effect in the repeat runs; inconclusive means weak or mixed curves, or effect the other way; inactive means flat fitted curve, though single readings scatter.
# Assay: cAMP Responsive Elements (CRE) small molecule agonists, cell-based qHTS assay: qHTS cell viability counter screen (AID 2060914); further: nearly all actives have a fitted effect of over 50% in size
# Settings: CRE-bla HEK293T viability, CellTiter-Glo luminescence, 5 h; series mostly up to 92.4 µM; activity change, negative = cytotoxicity: at the top concentration
# How it was run: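 Cells are seeded and incubated 18 h, treated with compounds in DMSO for 3 h, read for the bla reporter, then given CellTiter-Glo; luminescence is measured after 30 min at room temperature.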
# On the % scale 0 is the no-effect control and ±100 the full control effect; potency means the concentration at half of the fitted maximal effect.
Compound,"activity change, negative = cytotoxicity",Potency
CN(C)CCCNCCC#N,-7.59% (inactive),
CC(C)(C)c1cc(C=O)cc(C(C)(C)C)c1O,-1.45% [at 42.5 µM] (inactive),
CCCCCCCCCCCC(C)=O,0.0016% (inactive),
CC(=O)c1ccc2c(c1)N(CCCN(C)C)c1ccccc1S2,-5.88% [at 42.5 µM] (inactive),
C/C(Cl)=C/CCl,-3.74% (inactive),
Cc1c(C)c2c(c(C)c1O)CC[C@@](C)(CCC[C@H](C)CCC[C@H](C)CCCC(C)C)O2,0.642% (inactive),
Cc1ccc(N)c([N+](=O)[O-])c1,,inactive
CCCCCCCC[N+](CCCCCCCC)(CCCCCCCC)CCCCCCCC,,30.6 µM (active)
OCCOCC#CCOCCO,-3.14% (inactive),
C=C[Si](OCCOC)(OCCOC)OCCOC,,inactive
CCn1c2ccccc2c2cc([N+](=O)[O-])ccc21,-24.6% (inactive),
Cc1cc(C2(c3cc(C)c(O)cc3C)OS(=O)(=O)c3ccccc32)c(C)cc1O,,inactive
C[C@@H]1CN(CCCn2c3ccccc3c3ccccc32)C[C@H](C)N1,4.9% [at 42.5 µM] (inactive),
CCCCOC(=O)c1ccc(N)cc1,,inactive
CCCCO,-1.25% (inactive),
CC(=O)Nc1cccc(O)c1,,inactive
CCN(CC)c1cccc(O)c1,15.6% (inactive),
C/C=C/C=C/C(=O)O,,inactive
CCCCC/C=C/CC1CC(=O)OC1=O (centres undefined),-0.943% (inactive),

# Source: PubChem BioAssay (Tox21)
